Assay results reported in PubChem BioAssay (NCI).
“And” between values parts separate entries of the source, which are not always exact repeats. Identical values can stand only once. About 83,000 compounds went through this panel and 20% of them were active in at least one assay; those are over-represented in the sample as a whole.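 Each cell line was grown in a 96-well plate and treated with one concentration of compound for 48 hours. Values below 10 were considered active.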 A number with no mark means an inactive call. The source made the active and inactive calls.

Test system: MDA-MB-468 breast
Assay: NCI-60 one-dose screen, 48 h (100 = growth as untreated, 0 = no growth, -100 = all killed)
Conditions: 10 µM unless noted

SMILES | growth
N#CC1=C(c2cccs2)Nc2c(c(-c3ccccc3)nn2-c2ccccc2)C12C(=O)Nc1ccccc12 (configuration not stated) | -9.71% (active)
O=C1CC(c2ccc(I)cc2)OC2C=Cc3ccccc3C12 (configuration not stated) | 123%
COc1ccc([C@H]2C(C(=O)c3ccc(Cl)cc3)C3(N[C@@H]2c2ccccc2)C(=O)Nc2ccccc23)cc1 (some centres not stated) | 28.5%
COc1ccc2c(c1)N=c1c-2cc2c(O)[nH]c(=S)n2c1=O | -25.9% (active)
Cc1cc(N=C(N)c2ccccc2)ccc1OCCCCCCCCn1ccnc1 | 2.88% (active)
CS(=O)(=O)Nc1cc(-c2ccc3ncnc(N4CCc5cc(F)c(Cl)cc54)c3c2)cnc1Cl | -60.2% (active)
COc1cc(NC(=O)C(C)C)ccc1C(=O)NC(=S)Nc1ccc(S(N)(=O)=O)cc1 | 123%
CC1=C(C(=O)OC(C)C)C(c2ccc(O)cc2)NC(=O)N1 (configuration not stated) | 103%
COc1cccc(/C=C/c2nc3ccccc3c(=O)n2CC(=O)Nc2ccccc2)c1 | 83.4%
COC(=O)c1c(C(=O)OC)c2ccc3c4ccccc4ccc3n2c1C(=O)OC | 89.6%
CCCCCCCCc1cccc(CC(=O)Nc2ccc(C)cc2C(=O)O)c1 | 73% [25 µM]
O=C(c1cc2cc(OCCCN3CCC3)ccc2[nH]1)N1C[C@@H](CCl)c2c1cc(OCc1ccccc1)c1ccccc21 | -76.3% (active)
CC(C)(C)OC(=O)N1CCC2(CC1)Oc1ccccc1[C@H]1CC(c3ccc(Br)cc3)=NN12 | 67.7%
COc1ccc(NC2=C(I)C(=O)C(C)=C(C)C2=O)cc1 | -42.3% (active)
CC[C@]12C=CCN3CC[C@@]4(c5ccc(OC)cc5N(C)[C@H]4[C@@](O)(C(=O)OC)[C@@H]1OC(=O)CCCC[P+](c1ccc(F)cc1)(c1ccc(F)cc1)c1ccc(F)cc1)[C@@H]32 | -74.6% (active)
FC(F)(F)c1cc2c(Cl)ncnc2n1CCN1CCCCC1 | -10.6% (active)

SMILES | growth
O=C(CSc1nnc(-c2ccc(-c3nc4ccc(Cl)cc4[nH]3)cc2)o1)Nc1ccccc1 | 90.9%
Cc1cccc(NCC(=O)N2CCN(c3ncnc4c3cnn4-c3ccccc3)CC2)c1 | 35.8%
CS(=O)(=O)c1ccc(-n2nc(C(=O)NCc3ccccc3)cc2-c2ccc(Cl)cc2)cc1 | 86.7%
CS(=O)(=O)Nc1cccc(-n2c(COc3ccc(OC(F)(F)F)cc3)nc3ccccc32)c1 | 107% and 106%
O=C(CSc1nc2sc3c(c2c(=O)n1-c1ccc(Cl)cc1)CCCC3)NNC(=O)c1ccc(Br)cc1 | 69.7%
O=C(c1ccc(Cl)cc1)C1[C@H](c2ccccc2Cl)[C@@H](c2ccccc2)NC12C(=O)Nc1ccccc12 (some centres not stated) | -44.8% (active)
O=C1NC(=NC23CC4CC(CC(C4)C2)C3)N/C1=C\c1ccc2ncccc2c1 | 19.4%
N#CC1=C(c2ccco2)Nc2c(c(-c3ccccc3)nn2-c2ccccc2)C12C(=O)Nc1ccc(Cl)cc12 (configuration not stated) | 42.3%
O=C(c1ccc(O)cc1)C1[C@H](c2ccccc2Br)[C@@H](c2ccccc2)NC12C(=O)Nc1ccccc12 (some centres not stated) | -36.1% (active)
c1ccc(CSc2nnc(-c3ccc4nc(-c5ccccc5)[nH]c4c3)o2)cc1 | 2.91% (active)
O=C(CSc1nnc(-c2ccc(-c3nc4ccccc4[nH]3)cc2)o1)Nc1ccccc1 | 92.9%
CCCCCCCCCCCCCCCCCC(=O)Nc1ccc(OC)cc1 | 99.8%
Nc1nn2c(-c3cc4ccccc4oc3=O)ccnc2c1N=Nc1ccccc1 | 78.3%
O=C1NC(=S)/C(=C/c2cn(-c3ccccc3)nc2-c2ccccc2)S1 | 22.3%
CC(Nc1ncnc2ccc(-c3ccc4oc(N)nc4c3)cc12)c1ccccc1 (configuration not stated) | -78.4% (active)
O=C(N/N=C/c1ccsc1)c1[nH]c2ccc(Br)cc2c1-c1ccccc1 | -25.6% (active)
